Results on 88 compounds are retold here after PubChem BioAssay AID602399 (Sanford-Burnham Center for Chemical Genomics, 2012).

Values joined by “and” are separate entries in the source; they are usually repeats but may differ in a detail not shown here. Identical values can stand only once. Out of some 360,000 compounds screened, about 2,800 (0.78%) were called active. Rule as the data show it: active = inhibition above about 26%; inactive = the rest. Shown is part of a subset that was picked to be rich in actives. More than one record can exist for a structure, and the calls need not agree.

The subject of the assay is Nicotinate-nucleotide adenylyltransferase NadD (Staphylococcus aureus N315). Description: S. aureus NadD enzyme activity blockers – biochemical, colorimetric, uHTS, primary screen (AID 602399). As to conditions: purified NadD enzyme, colorimetric absorbance read-out; at 20 µM; stronger effect = higher value.
For orientation: inhibition means the relative decrease from the control value, in per cent. `S=c1[nH]nc(-c2cc(-c3ccccc3)n[nH]2)n1/N=C/c1c2ccccc2cc2ccccc12`: the inhibition is 49.4% (active). The value for `O=C(COC(=O)c1cc(S(=O)(=O)N2CCOCC2)ccc1F)NC1CC1` was -7.35% (inactive).

With `CC(Sc1nncn1C)C(=O)NCCC1=CCCCC1` (stereo not drawn), the inhibition is -5.51% (inactive). Under `CCCCc1ccc(S(=O)(=O)NC(=O)C2(C)CCN2C(=O)c2c(C)noc2C)cc1` (stereo not drawn) stands -0.915% (inactive); under `O=C1C2N=NN(CC(=O)N3N=C(c4cccc5ccccc45)CC3c3ccccc3)C2C(=O)N1c1ccccc1` (stereo not drawn), 48.5% (active). Under `CCCCc1cc(=O)oc2c(C)c(OCC(=O)N3CCC(C(N)=O)CC3)ccc12` stands -1.4% (inactive).

`C=CCn1c(SCc2cccc(F)c2)nc2cc(C(=O)N3CCC(C(N)=O)CC3)ccc2c1=O`: the inhibition is -4.38% (inactive).

With `COc1ccc(-c2nc3cnccn3c2NC2CCCCC2)cc1-c1cccc(Cl)c1`, the inhibition was 33.8% (active) and 14.3% (inactive). Regarding `COc1ccc([N+](=O)[O-])cc1NCC(=O)c1ccc(C)cc1`, the inhibition is 7.38% (inactive). The value for `O=C(/C=C/c1ccco1)NC(=S)N1CCCCC1` was 0.202% (inactive); that for `COc1ccc(/C(=N\O)c2nccc3cc(OC)c(OC)cc23)cc1OC` was -0.658% (inactive); that for `COc1ccc([N+](=O)[O-])cc1NC(=O)CC1SC(=Nc2cccc(C)c2C)N(/N=C(\C)c2ccc(C)cc2)C1=O` (stereo not drawn) was 26.7% (active). The value for `CCCCCCC(=O)Nc1nc(C)c(-c2csc(Nc3cc(Cl)ccc3OC)n2)s1` was 33% (active); that for `COc1cc(-c2noc(C3CCCN(S(=O)(=O)c4cccc(Cl)c4)C3)n2)cc(OC)c1OC` (stereo not drawn) was -12.5% (inactive). The value for `CCCOc1ccc(C2C(C(=O)c3ccc(C)o3)=C(O)C(=O)N2CCCn2ccnc2)cc1` (stereo not drawn) was 17.5% (inactive); that for `O=c1oc(-c2ccccc2NS(=O)(=O)c2ccc(Cl)cc2)nc2ccccc12` was 10.9% (inactive); that for `Cc1c(Cl)c([N+](=O)[O-])nn1Cc1ccc(C(=O)N/N=C\c2cc(Cl)ccc2O)o1` was 35.1% (active). Take `C/C(=N\NC(=O)OC(C)(C)C)c1ccc[nH]1`: the inhibition was -6.93% (inactive).

As to `C=C(C)CNC(=S)N/N=C/c1ccccc1OCC(=O)O`, the inhibition is 11.3% (inactive).

Turning to `Cc1c(OC(C)C(=O)NCC2CCC(C(=O)O)CC2)ccc2c1oc(=O)c1ccccc12` (stereo not drawn), the inhibition was 4.05% (inactive). The value for `COc1ccc(NS(=O)(=O)c2cc(NC(=O)COc3ccccc3F)ccc2OC)cc1` was -11.4% (inactive). Regarding `O=C(Nc1ccc(S(=O)(=O)Nc2nccs2)cc1)c1cc(=O)[nH]c2ccccc12`, the inhibition is -0.912% (inactive).

`O=c1[nH]c(CCl)nc2cc(-c3ccc(Cl)cc3)sc12`: the inhibition was 1.98% (inactive). Under `Oc1ccccc1C1=NN(c2ccccc2)C(c2ccccc2)C1` (stereo not drawn) stands -11.2% (inactive).

Consider `CC(C)CN1CCNC(=O)C1CC(=O)N(C)CC1CCOCC1` (stereo not drawn), for which the inhibition is -2.31% (inactive). Under `COc1ccc(N2CCN(c3ccc([N+](=O)[O-])nc3)CC2)cc1` stands 1.06% (inactive); under `COc1ccc(N2CCN(C(=O)CNC(=O)c3ccc(C(C)(C)C)cc3)CC2)cc1`, -1.98% (inactive); under `O=c1c(-c2ccccc2)cnc2n1CCS2`, -3.39% (inactive).

Take `Cc1cc(CNCc2c(C(=O)N(C)Cc3ccccc3)nc3ccccn23)nn1C`: the inhibition was -2.9% (inactive). Under `CCOc1ccc(S(=O)(=O)N(CC(=O)NCC(F)(F)F)Cc2ccco2)cc1` stands -2.92% (inactive); under `COC(=O)CSc1nc2c(c(C3CC=CCC3)c1C#N)CCC2` (stereo not drawn), -1.38% (inactive). On to `CC(NC(=O)C(=O)N/N=C/c1ccc(Cl)cc1)c1ccccc1` (stereo not drawn), for which the inhibition is -0.376% (inactive). Under `O=C(Nc1nc2ccc([N+](=O)[O-])cc2s1)c1ccc(S(=O)(=O)N2CCCc3ccccc32)cc1` stands 34.4% (active); under `O=C(COC(=O)C1CCCCC1)Nc1ccc([N+](=O)[O-])cc1`, -1.2% (inactive); under `Cc1ccc2nc(-c3ccco3)c(Cc3cccc(Cl)c3)n2c1`, 2.81% (inactive). The value for `CCCCCN(C(=O)CCC(=O)OCC(=O)NCc1ccc(OC)cc1)c1c(N)n(CCCC)c(=O)[nH]c1=O` was -7.19% (inactive); that for `CN(C)c1ccnc(Oc2ccc(F)cc2)c1C#N` was 0.732% (inactive). For `O=C(COc1nc2ccccc2nc1N1CCOCC1)NCC(F)(F)F`, the inhibition is -2.03% (inactive). The value for `CC(C)(C)NC(=O)C(c1ccncc1)N(C(=O)CNC(=O)c1ccco1)c1ccc2c(c1)OCO2` (stereo not drawn) was -2.29% (inactive).

For `CCOC(=O)N1CCN(S(=O)(=O)c2cc3c(cc2C)NC(=O)CO3)CC1`, the inhibition was 6.26% (inactive). Under `Cc1ccc(C(=O)N/C(=C/c2ccc(-c3cccc([N+](=O)[O-])c3)o2)C(=O)NCCCN(C)C)cc1` stands -9.94% (inactive). Under `Cc1cc(N=Nc2ccc3ccccc3c2)ccc1O` stands -20.6% (inactive); under `CC1=CC(=O)C=CC1(C)C(Cl)(Cl)Cl` (stereo not drawn), 4.28% (inactive). The value for `O=C(Nc1ccc(S(=O)(=O)Nc2nccs2)cc1)c1cc(-c2ccncc2)nc2ccccc12` was 52.3% (active); that for `CC(C#N)(NC(=O)CN1CCN(S(=O)(=O)c2cc(C(F)(F)F)ccc2Cl)CC1)C1CC1` (stereo not drawn) was -1.47% (inactive); that for `COc1ccccc1N(CC(=O)Nc1ccc(C)cc1Cl)S(=O)(=O)c1cccs1` was -10.3% (inactive). `Clc1cccc(N=C2NN=C(c3ccc4c(c3)OCCO4)CS2)c1`: the inhibition is 31% (active). Under `O=C(CCN1CCCCC1)N=Nc1c(O)[nH]c2ccccc12` stands -5.32% (inactive); under `COC(C[C@@H]1O[C@@H]1C(=O)[C@@H](C)OCc1ccccc1)OC`, -1.07% (inactive); under `O=C(CCc1ccccc1)Nc1ccc(NC(=O)C2CCCCC2)nc1`, -0.446% (inactive). The value for `COc1ccc(Cl)cc1C=CC=NNC(=O)c1ccncc1` was 9.06% (inactive); that for `CC(=O)Nc1ccc(Nc2cc(C)nc(Nc3ccc(NC(C)=O)cc3)n2)cc1` was 32.4% (active). Under `COc1ccc(OC)c(/C=N/NC(=O)CSc2nnc(C)n2-c2ccccc2)c1` stands 4.2% (inactive); under `Cc1nc(CC(=O)NNS(=O)(=O)c2ccc(F)c(Cl)c2)cs1`, -1.28% (inactive). As for `CC(=O)Nc1cccc(C(=O)OCC(=O)c2ccc3c(c2)OCO3)c1`, the inhibition is -7.21% (inactive).

Regarding `COc1cc(NS(=O)(=O)c2ccc(NC(=S)NC(=O)c3ccc(Br)cc3)cc2)ncn1`, the inhibition was 16.5% (inactive). Consider `COc1ccc(C(=O)N2CCCCC2c2cc(C(=O)Nc3ccc(F)c(Cl)c3)no2)cc1` (stereo not drawn), for which the inhibition was 2.01% (inactive).

Regarding `CCC(C)N(C(=O)COC(=O)C1C(C(=O)OC)=C(C)NC(C)=C1C(=O)OC)C1CCS(=O)(=O)C1` (stereo not drawn), the inhibition was 1.18% (inactive). The value for `O=C(CSc1ccccc1)Nc1cc(Cl)ccc1Oc1ccccc1` was 6.26% (inactive); that for `CCCCCOC(=O)C1=C(C)Nc2nnnn2C1c1ccc(OC)c(OC)c1OC` (stereo not drawn) was -2.88% (inactive); that for `Cc1cccc(-c2c(NC(=O)c3ccco3)oc3ccc(Cl)cc3c2=O)c1` was -6.28% (inactive).

As for `CCOc1ccc(-c2n[nH]c(=S)n2/N=C/c2cc3c(cc2[N+](=O)[O-])OCO3)cc1`, the inhibition is 33.3% (active). For `CCCn1c(C2CCCN2c2nc(-c3ccc(C)cc3)cs2)nc2cc(Cl)c(N3CCCCC3)cc21` (stereo not drawn), the inhibition is 7.02% (inactive). The value for `CC(=O)c1ccc(Nc2nc(C(N)c3ccccc3Cl)cs2)cc1` (stereo not drawn) was -4.95% (inactive); that for `Cc1ccc(NC(=O)c2sc3nc(N)c(C#N)cc3c2N)cc1` was 12.7% (inactive). The value for `FC(F)(F)c1ccnc(Oc2ccc(C3=NCCS3)cc2)c1` was -2.78% (inactive); that for `O=C(NC(Cc1c[nH]c2ccccc12)C(=O)N/N=C/c1ccc(Br)cc1)c1cccs1` (stereo not drawn) was 32% (active).

`Cc1ccc(S(=O)(=O)c2cc3c(=O)n4cccc(C)c4nc3n(CCc3ccccc3)c2=N)cc1C`: the inhibition is -1.62% (inactive). The value for `CN1CC(=O)N=C1N` was -3.38% (inactive) and -0.141% (inactive); that for `Cc1c2cnn(CC(=O)NCc3ccccn3)c(=O)c2c(C)n1Cc1ccc(Cl)cc1` was 0.351% (inactive); that for `CCCCc1ccc(NC(=S)N2CCCC(CO)C2)cc1` (stereo not drawn) was -0.962% (inactive). Take `Cn1c2ccccc2c(=O)c2c(=O)n(Cc3ccco3)c(COc3ccccc3)nc21`: the inhibition was 42.5% (active). Consider `COc1ccc(Cl)cc1C(=O)NNC(=S)NC1CCCC1`, for which the inhibition is 2.3% (inactive).

Consider `CC(C)(C)C(=O)Nc1ccc(C(=O)N/N=C/c2ccccc2OC(=O)c2ccc(Cl)cc2Cl)cc1`, for which the inhibition was 38.5% (active).

As to `Cc1ccc(Cl)cc1N1CCN(C(=O)c2cccc3c(=O)c(C)c(-c4ccccc4)oc23)CC1`, the inhibition is 4.56% (inactive). Under `O=S(=O)(NN=C1CCCCCCC1)c1ccc(Br)cc1` stands -0.0867% (inactive); under `CCOC(OCC)c1ccc(/C=C\c2nccc(N)n2)cc1`, -3.79% (inactive); under `CCOc1ccc(C(=O)Nc2cccc(SC)c2)cc1`, -7.85% (inactive). Under `Cc1ccc(CC2CC(=O)N(c3nc(C)cc(C)n3)C2=O)cc1` (stereo not drawn) stands -0.638% (inactive); under `O=C1CCC(C(=O)N2CCN(c3ccccc3Cl)CC2)CN1CC1CCCCC1` (stereo not drawn), 5.68% (inactive); under `Cc1cccc(NC(=O)c2sc3nc4c(c(-c5ccco5)c3c2N)CCC4)c1`, 44.6% (active).

Consider `COc1ccc(-c2nc3cc(C)ccn3c2NC2CCCCC2)cc1SC1CCCCC1`, for which the inhibition was 17% (inactive) and 21% (inactive).

As for `CCOC(=O)N1CCC(NC(=O)CCc2cn(C)c3ccccc23)CC1`, the inhibition was 0.741% (inactive). Under `CC(=O)Nc1ccc(C(=O)Nc2nc(-c3cc(C)n(Cc4ccccc4)c3C)cs2)cc1` stands 41.8% (active).

For the compound `O=C(COc1ccc([N+](=O)[O-])cc1)Nc1ccc(N2CCCC2)cc1`, the inhibition was 42.4% (active). The value for `CCn1c(SCC(=O)Nc2ccc(C)cc2)nc2nc3c(cc2c1=O)CCCC3` was 8.14% (inactive); that for `CN(C)/C=C(\C#N)C(=O)c1cccnc1Oc1cccc(F)c1` was -0.906% (inactive). Consider `O=C1CSC(=S)N1/N=C/c1ccc(O)c([N+](=O)[O-])c1`, for which the inhibition was 5.51% (inactive).
